Screening results deposited in PubChem BioAssay by National Center for Advancing Translational Sciences (NCATS).
Pf growth 48h = inhibits P. falciparum growth in the first generation, 48 h; P. falciparum luciferase growth in erythrocytes, 48 h; Potency, µM (top dose mostly 28.7 µM), without a hit: at the top dose activity change, negative = inhibition, hits mostly inhibitors; 310,000 tested, 5.9% active; AID 504832; also: potency is read from the fitted curve at half-maximal effect; % is scaled to controls: 0 for no effect and ±100 for the full control effect
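Read-out is firefly luciferase luminescence from an integrated reporter in P. falciparum, so falling signal marks reduced parasite growth. Infected erythrocytes were at 2% hematocrit and 0.1% parasitemia (final) in Albumax-supplemented RPMI 1640.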
Shiga inhibitor = inhibitors of Shiga toxin in Vero cells. Vero cells, Shiga toxin protein synthesis inhibition reporter. inhibition, % at 38.7 µM. 290,000 tested, 9.2% active; in the data active = inhibition mostly above about 28%, no sharp cut-off; inactive = mostly below about 43%; also: 0% is about no effect
Cycloheximide cs = counter-screen hit for Shiga toxin inhibitors, cycloheximide | cell reporter, cycloheximide protein synthesis inhibition counterscreen | max response, % | 300,000 tested, 12% active; in the data active = max response mostly above about 13%, no sharp cut-off; inactive = mostly below about 14%; also: read at 38.3 µM for the half of the compounds with a filed dose; 0% is about no effect
SARS PLpro yeast = blocks SARS-CoV papain-like protease in a yeast assay; S. cerevisiae expressing SARS-CoV PLpro, growth rescue; Potency, µM (top dose mostly 32.9 µM), for inactives: top-dose activity, positive = growth rescue, hits mostly activators; 330,000 tested, 0.19% active; AID 485353; calls by dose curve; also: potency is read from the fitted curve at half-maximal effect; 0% is about no effect; nearly all actives have a fitted effect of over 55% in size
AMA1 RON2 block = inhibitors of Plasmodium falciparum AMA1-RON2 interaction; Potency, µM (titrated, usually from 58.2 µM), for the others: top-dose activity change, negative = inhibition, actives largely listed as inhibitors; AlphaScreen AMA1-biotinylated RON2 peptide binding; 360,000 tested, 0.2% active; AID 720542;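 also: potency is read from the fitted curve at half-maximal effect; 0% = vehicle wells and -100% = peptide control; nearly all actives have a fitted effect of over 45% in size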
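AMA1 (3D7) with his tag at 25 nM final met compounds first, then biotinylated RON2 peptide at 25 nM; detection used donor plus acceptor beads, 10 µg/mL apiece, read by AlphaScreen after 30 min at room temperature.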
Pf growth 96h = inhibits malaria parasite growth, 96 h | P. falciparum luciferase reporter growth, 96 h | Potency, µM (titrated, usually from 28.7 µM), without a hit: top-dose activity change, negative = inhibition, actives largely listed as inhibitors | 320,000 tested, 6.9% active | AID 504834; also: potency is read from the fitted curve at half-maximal effect; % is scaled to controls: 0 for no effect and ±100 for the full control effect
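Cell-based qHTS: luciferase-tagged P. falciparum in erythrocytes (2% hematocrit, 0.05% parasitemia final) incubated with compounds for 96 hours, 37 C, 5% CO2; luciferase detection reagent then added and luminescence measured.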
Active calls of the source: *; i = inactive; ? = inconclusive; · = no result shown; [ ] = dose if it differs, or a comment. Shown are actives, neighbours in structure and some others; about 19% of the full set was active somewhere. Unless noted, calls follow the shape of the dose curve; as a rule, active = well fitted curve in the direction sought with a large enough effect; inconclusive = small, poorly fitted or top-dose-only effect, or another doubt; inactive = no such curve, though single readings can be large; an effect the other way counts as inactive or inconclusive.

SMILES | Pf growth 48h | Shiga inhibitor | Cycloheximide cs | SARS PLpro yeast | AMA1 RON2 block | Pf growth 96h
Cc1nnc(NC(=O)c2cc3ccccc3o2)s1 | 123.4% | 67.3* | 25.0* | -7.3% | -4.5% | 16.7%
COc1cccc(-c2nnc(-c3ccc4ccccc4c3)o2)c1 | · | · | · | · | 1.0% | ·
CC1CCCN(C(=O)c2ccc(COc3ccccc3Br)cc2)C1 (configuration not stated) | · | 15.3 | 9.1* | -9.7% | -4.3% | ?
COC(=O)c1sc(-c2ccc(C(C)(C)C)cc2)cc1NC(=O)CSCC(=O)O | 29.0% | 93.8 | 14.9* | -1.6% | -2.9% | -5.2%
COc1cccc(-c2cc(C(=O)N3CCc4ccccc4C3)[nH]n2)c1 | 72.9% | 38.1* | 26.4* | -1.5% | 15.8% | ?
O=c1ccc(Oc2nc(N3CCOCC3)nc(N3CCOCC3)n2)n[nH]1 | -5.2% | -7.1 | -4.0 | -2.3% | -4.2% | 72.8%
COCCn1c(=N)c(C(=O)NCCc2ccccc2)cc2c(=O)n3cccc(C)c3nc21 | · | · | · | · | 12.9% | ·
CN(CCC#N)C(=O)CSc1nnc(-c2c[nH]c3ccccc23)o1 | 1.5% | 14.7 | 11.0 | -1.6% | -1.8% | -19.0%
COC(c1ccccc1)c1nnc(CCC(=O)N(C)CCc2ccccc2)o1 (configuration not stated) | 7.4% | 5.2 | 7.7 | -0.9% | 2.3% | 3.5%
COc1ccccc1N1CCN(/N=C\c2ccccc2)CC1 | 45.0% | · | 56.6* | 2.6% | -12.0% | ?
CC(Sc1cccc[n+]1[O-])C(=O)Nc1ccc(Oc2ccccc2)cc1 (configuration not stated) | 9.6% | 1.6 | 2.3 | -0.6% | 9.2% | ?
CC(=O)C[C@@H]1OC2CCCCC2N1S(=O)(=O)c1ccc(C)cc1 (some centres not stated) | · | · | · | · | 5.3% | ·
O=C(CCN1C(=O)S/C(=C\c2cccs2)C1=O)Nc1nccs1 | 8.9% | 3.1 | 4.1 | -0.3% | -2.4% | 41.1%
CC(=O)N1CCCC(C)(C(=O)Nc2cccc(OC(C)C)c2)C1 (configuration not stated) | · | · | · | · | -0.6% | ·
CCOc1cccc(/C=C(/C#N)c2nc3ccccc3[nH]2)c1OCC(=O)O | 4.4% | · | 22.1* | 5.4% | 0.2% | ?
O=C(Nc1ccccc1C(=O)N1CCCC1)c1ncoc1-c1cccc(Cl)c1 | 14.2% | 16.1 | -0.7 | -14.8% | 3.9% | ?
O=C(COC(=O)CCc1ccccc1)Nc1cc([N+](=O)[O-])ccc1F | ? | -10.5 | -2.3 | -2.6% | -3.9% | 2.6%
Cc1ccc(S(=O)(=O)N2CCC(C(=O)OC(C)C(=O)NCc3ccccc3)CC2)cc1C (configuration not stated) | 4.3% | -5.0 | -2.3 | -2.7% | 3.4% | ?
O=C(c1cccc(C(F)(F)F)c1)N1CCOc2ccccc21 | 13.1µM* | 25.0 | 4.0 | -0.1% | 15.5% | 0.8%
COc1ccc(C(=O)NC(=S)N2CCOCC2)cc1Br | ? | -6.3 | -3.5 | -2.2% | 77.7% | ?
O=C(Nc1ccc(-c2nc3ccccc3[nH]2)cc1)c1ccco1 | -49.6% | 108.9* | 42.7* | -6.5% | 2.5% | -0.2%
Cc1ccc2nc(C(O)C(O)c3nc4ccc(C)cc4[nH]3)[nH]c2c1 (configuration not stated) | -104.0% | 122.0* | 45.7* | 12.0% | 78.3% | ·
CCn1ncc(-c2cc(C(=O)O)no2)c1C | 4.2% | -24.8 | -4.2 | -0.7% | -13.6% | -0.4%
CN(C)c1ccnc(N(Cc2ccccc2)Cc2ccccc2)c1C#N | ? | 49.9* | 29.3* | -49.2% | -8.9% | ·
COC(=O)c1ccc(N=Nc2ccccc2)cc1 | 232.3% | 79.4* | 32.1* | -4.4% | ? | i
Nc1ncnc2c1ncn2[C@@H]1O[C@H](C(=O)N2CCN(c3ccc(Cl)cn3)CC2)[C@@H](O)[C@H]1O | · | · | · | · | 16.1% | ·
C[C@@H]1CC2OC(=O)[C@@]3(C)C(=O)CC[C@@](C)(C23)[C@@]1(O)CCc1ccoc1 (some centres not stated) | 3.8% | -4.2 | 26.4* | 0.6% | 2.7% | 40.2%
O=C(NCc1cc(C(F)(F)F)cc(C(F)(F)F)c1)C12CN(Cc3ccccc3)CC1C(c1cccc([N+](=O)[O-])c1)=NO2 (configuration not stated) | 13.1µM* | -7.2 | 11.2 | -1.7% | -2.8% | ?
